Laboratory results reported in PubChem BioAssay (NCATS).
Results filed as inconclusive are left out. Activity calls are given as the source filed them. Unless noted, calls come from the whole dose curve; as a rule, active = well fitted curve in the direction sought with a large enough effect; inconclusive = small, poorly fitted or top-dose-only effect, or another doubt; inactive = no such curve, though single readings can be large; an effect the other way counts as inactive or inconclusive.

How the values were obtained:
[1] = biological target: 3',5'-cyclic-AMP phosphodiesterase 4B (Homo sapiens) (UniProt Q07343); experiment: qHTS Assay for Inhibitors of PDE-IV (AID 607; active = well fitted activation curve with a large enough effect in the main read-out, with a control signal flat, not every such curve was filed as active)
Method in brief: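 The readout is membrane depolarisation from a cAMP-sensing CNG channel, detected with a potential dye at ex 535/em 590. Cells were HEK293-derived (endogenous PDE-IV) at 1000 cells/well, titrated up to 22.9 uM final.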

[2] = Cell Viability - Mesenchymal (AID 546); settings: mesenchymal cells viability, qHTS; activity change, negative = cytotoxicity: at 91.7 µM (top of the series);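 note: cells exposed to compound for 40 hours before reading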
Method in brief: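 Human kidney mesenchymal cells from normal renal glomeruli, 1000 cells/well, rested 5 hr at 37 °C, then treated 40 hr at 37 °C in complete medium. Cellular ATP read by CellTiter-Glo luminescence; AC50 from Hill-equation fits.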

[3] = Cellular Toxicity (caspase-3) HepG2 (AID 654);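 note: cells exposed to compound for 16 hours before reading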
Method in brief: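 HepG2 cells (1500/well) in complete medium were treated with compounds for 16 hr at 37 °C. Caspase-3/7 activity was then read as luminescence from peptide-aminoluciferin cleavage. AC50 came from Hill fits, normalized to DMSO and 100 uM tamoxifen.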

[4] = Cellular Toxicity (caspase-3) Jurkat (AID 655);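 note: cells exposed to compound for 16 h at 37 °C before reading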
Method in brief: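 qHTS in human Jurkat T-cell leukemia line: 16 hr compound treatment at 37 °C, caspase-3/7 activity measured by Caspase-Glo luminescence. AC50 derived from Hill equation.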

[5] = Cellular Toxicity (caspase-3) HUV-EC-C (AID 656)
Method in brief: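 Concentration-dependent caspase 3/7 induction was assessed in HUV-EC-C cells exposed for 16 hours. Data scaled between DMSO and tamoxifen (100 uM) controls.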

[6] = Cellular Toxicity (caspase-3) SHSY5Y (AID 657);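 note: cells exposed to compound for 16 hours at 37 °C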
Method in brief: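 Readout: caspase-cleaved peptide-aminoluciferin substrate driving luciferase light in SH-SY5Y neuroblastoma cells after 16 h treatment. Response normalized to DMSO and 10 uM staurosporine controls.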

[7] = Cellular Toxicity (caspase-3) BJ (AID 658)
Method in brief: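 BJ human foreskin fibroblasts, 1000 cells/well, treated 16 hours at 37 °C in complete medium; caspase 3/7 activity by Caspase-Glo luminescence after 1 hr at room temperature. Normalized to DMSO and 10 uM staurosporine; AC50 from Hill fits.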

[8] = Cellular Toxicity (caspase-3) MRC-5 (AID 659)
Method in brief: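 MRC-5 human normal lung fibroblasts, 1500 cells/well, treated 16 h at 37 °C in complete medium. Caspase 3/7 measured by Caspase-Glo luminescence after 1 h at room temperature. Normalized to DMSO and 10 uM staurosporine; AC50 from Hill fit.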

[9] = Cellular Toxicity (caspase-3) Mesangial (AID 660); settings: Potency: caspase-3 activation;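 note: cells exposed to compound for 16 h before the caspase read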
Method in brief: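 Human renal glomerular mesangial cells (1000/well) were treated with compounds for 16 h at 37 °C in complete medium, then caspase 3/7 activity was read by Caspase-Glo luminescence. Data were normalized to DMSO and 100 uM tamoxifen; AC50 from Hill fits.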

[10] = Cellular Toxicity (caspase-3) SK-N-SH (AID 661)
Method in brief: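 SK-N-SH human neuroblastoma cells (1500/well) were treated with compounds for 16 hr at 37 °C in complete medium; caspase 3/7 activity was read by Caspase-Glo luminescence. AC50 came from Hill fits of data normalized to DMSO and 10 uM staurosporine.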

Measured: Potency

3',5'-cyclic-AMP phosphodiesterase 4B (Homo sapiens), sequence (Q07343 whole entry, looked up): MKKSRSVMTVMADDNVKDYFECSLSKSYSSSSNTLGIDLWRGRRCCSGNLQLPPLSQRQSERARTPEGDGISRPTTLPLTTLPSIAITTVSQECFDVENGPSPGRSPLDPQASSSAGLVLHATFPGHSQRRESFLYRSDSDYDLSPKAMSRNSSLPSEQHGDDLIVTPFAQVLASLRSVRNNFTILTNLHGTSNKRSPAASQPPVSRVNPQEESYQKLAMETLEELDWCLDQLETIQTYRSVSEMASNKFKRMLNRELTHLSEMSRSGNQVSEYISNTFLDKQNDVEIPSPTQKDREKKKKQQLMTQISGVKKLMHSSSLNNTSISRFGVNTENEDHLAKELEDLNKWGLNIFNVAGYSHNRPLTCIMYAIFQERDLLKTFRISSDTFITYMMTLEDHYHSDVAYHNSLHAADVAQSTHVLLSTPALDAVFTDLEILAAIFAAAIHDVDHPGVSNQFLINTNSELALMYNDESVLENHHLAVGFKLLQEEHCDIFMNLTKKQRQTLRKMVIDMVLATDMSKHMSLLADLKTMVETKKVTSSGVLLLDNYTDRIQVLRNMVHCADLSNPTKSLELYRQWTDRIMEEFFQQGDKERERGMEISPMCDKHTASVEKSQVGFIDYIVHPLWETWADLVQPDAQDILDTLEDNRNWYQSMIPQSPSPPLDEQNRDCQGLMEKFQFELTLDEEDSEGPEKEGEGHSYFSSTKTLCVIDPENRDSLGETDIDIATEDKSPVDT

CC(C)NC[C@H](O)COc1cccc2[nH]ccc12
inactive: [1]

CN(C)c1ccc(N=NS(=O)(=O)O)cc1
inactive: [2] | [3] | [4] | [5] | [6] | [7] | [8] | [9] | [10]

NCCNC(=O)c1ncsc1-c1cccc(F)c1
inactive: [1]
